# BRCA1 expr act – qHTS Assay to Identify Small Molecule Activators of BRCA1 Expression; MCF7-BRCA1-FFLuc reporter, luminescence, 48 h; response scale: scaled: vehicle 0%, 10 µM genistein 100%; Potency, µM (highest dose often 46.1 µM), for the others: at the highest dose activation, hits mostly activators; 380,000 tested, 1.1% active; AID 624202, 2012; further: potency means the concentration at half of the fitted maximal effect; nearly all actives have a fitted effect of over 80% in size
#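 Activators of BRCA1 expression were detected as increased firefly luciferase luminescence in engineered MCF7 cells after 48 h compound incubation. Signals were scaled to genistein 10 microM as full activation.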
# Akt phos inh – HTS Assay for Inhibitors of Akt Phophorylation: Primary Screen; 360,000 tested, 0.32% active; activity change, % for hits at 50 µM; Neuro2A IGF-stimulated pAkt S473 HTRF, 20 min; active compounds read low; AID 651550, 2012; in the data active means activity change below about -80%; inconclusive means mostly about -51% to -80%; further: on the % scale 0 is the no-effect control and ±100 the full control effect
#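 Single-point screen (50 µM final compound) in Neuro2A cells stimulated 20 min with 6 nM IGF at 37 deg C. After lysis, Ser473-phosphorylated Akt read by HTRF (ex 330 nm, em 615/665 nm) as the 665/615 ratio.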
# PINK1 modulator – A Quantitative High throughput Screen to Identify Chemical Modulators of PINK1 Expression | PINK1 immunofluorescence, high-content cytometry, 24 h | AID 624263, 2012 | Potency, µM (top dose mostly 76.6 µM), for the others: top-dose activation (PINK1 increase), most hits filed as activators | 410,000 tested, 0.2% active; active means well fitted activation curve with a large enough effect; inconclusive means small, poorly fitted or top-dose-only effect; cell line not stated here; further: potency means the concentration at half of the fitted maximal effect; % of control where 0% means no effect; nearly all actives have a fitted effect of over 65% in size
#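 Decision-based qHTS: stable cells, 24 h exposure to five compound concentrations, CCCP as control. Fixed cells stained for PINK1 plus nuclear, mitochondrial and cell markers, cytometer read.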
# TCR act – Activators of T cell receptors: qHTS campaign; primary human leukocytes, anti-CD3, IL-2 HTRF, 48 h; Potency, µM (doses to about 9.22 µM), for inactives: at the top dose activation of IL-2 secretion, usual class: activators; 330,000 tested, under 10 active; further: % of control where 0% means no effect
#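 1) Mix primary human leukocytes, a-CD3 beads and compound. 2) Incubate 48 hr. 3) Add HTRF IL-2 reagents (a-IL-2-K, a-IL-2-d2).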
# * = called active by the depositor; i = inactive; ? = inconclusive; nt = no result shown; [ ] = another dose, or the depositor's remark. The list is not random: actives were taken first. Their share in the collection is about 1.5%. Unless noted, the call rests on the fitted dose curve; in most records, active means well fitted curve in the direction sought with a large enough effect; inconclusive means small, poorly fitted or top-dose-only effect, or another doubt; inactive means no such curve, though single readings can be large; an effect the other way counts as inactive or inconclusive.
SMILES,BRCA1 expr act,Akt phos inh,PINK1 modulator,TCR act
COc1ccc(S(=O)(=O)NCc2nc(N3CCCC3)c3cccc(C)c3n2)cc1OC,nt,nt,0%,nt
CCOC(=O)N1CCN(C(=O)CN(Cc2ccccc2)S(C)(=O)=O)CC1,-4%,i,0%[38.3 µM],3%
Cc1occc1C(=O)N/N=C/c1ccc(OCc2ccccc2)cc1,6.3µM*,i,2%,-21%
Cc1cccc(OCC(=O)N2CCC(c3ccccc3)C2)c1 (centres undefined),7.9µM*,i,nt,nt
Cc1ccc(Nc2nc(CSc3nnc(-c4ccccc4)n3C)cs2)cc1,3.5µM*,i,-2%,0%[46.1 µM]
O=C(COc1ccccc1Cl)NC(=O)NC1CCCC1,76%,i,2%[38.3 µM],2%
CC1=C(C(=O)Nc2ccccc2)C(c2ccncc2)n2nnnc2N1 (centres undefined),-1%,i,5%,4%
COc1cc(C2C(C(=O)c3ccc(C)o3)=C(O)C(=O)N2c2cc(C)on2)cc(Br)c1O (centres undefined),-14%,i,1%,-2%
Fc1cccc(/C=N/Nc2nc3ccccc3[nH]2)c1,4.5µM*,i,7%,-3%
CC(C)NC(=O)c1ccc(-c2ccccc2C(F)(F)F)o1,11µM*,i,-1%[38.3 µM],0%
CN=c1sc(C(=O)Nc2cccc(Cl)c2)cc(=O)n1C,-39%,i,3%,-3%[46.1 µM]
CCN1CCN(C(=O)c2cc3ccc(OC)cc3[nH]2)CC1,11µM*,i,0%,-2%
O=C(Cc1ccc(F)cc1)c1ccc(O)cc1O,13µM*,i,1%,2%
Cc1nc2cnc(N3CCNCC3)nc2n(C2CC2)c1=O,nt,nt,0%,nt
O=C(O)CSc1nnc(CNc2ccc(Cl)cc2)n1Cc1ccccc1,0%,-113%*,0%,-1%
CCOc1ccc(CCNC(=O)C2CCC(=O)N2C2CCCCC2)cc1OCC (centres undefined),-15%,i,4µM*,nt
CCCC(=O)N(C)c1ccc(/C=C2\C=Cc3ccccc32)cc1,?,nt,0%,nt
CC1CCC/C(=C(\C#N)c2nc(-c3cc4ccccc4oc3=O)cs2)C1 (centres undefined),3.2µM*,i,0%,-8%[46.1 µM]
CCOC(=O)N/N=C\c1ccccc1OC/C=C/c1ccccc1,4µM*,i,2%,6%
COc1ccc(CN2CCN(C(C)=O)CC2)cc1OC1CCN(C(=O)c2ccc3[nH]c(C)c(C)c3c2)CC1,nt,nt,-1%,nt
Cc1ccc(Nc2nc(C)cs2)cc1,2.5µM*,i,1%,-1%
CCCOc1ccc(C2C(C(=O)c3cc4ccccc4o3)=C(O)C(=O)N2c2cc(C)on2)cc1 (centres undefined),0%,i,25µM*,-6%
COCCn1c(C)cc(/C=C2/NC(=O)N(c3cccc(Cl)c3)C2=O)c1C,7.9µM*,i,7%,-2%
CN(C)CCNCc1ccc(OC2CCCC2)cc1,1%,-114%*,3%[38.3 µM],nt
Cc1nn(CCOc2ccccc2)c(=O)n1-c1c(F)cccc1F,5.6µM*,i,-1%,2%
SMILES,BRCA1 expr act,Akt phos inh,PINK1 modulator,TCR act
Cc1cc(C(=O)COC(=O)c2ccc(O)cc2)c(C)n1CC(F)(F)F,7.9µM*,i,4%,7%
COc1ccccc1CCNC(=O)c1nc(-c2cccs2)no1,4µM*,i,2%,0%
COc1cccc(-c2ccc3ncnc(NCc4ccc(OC)cc4OC)c3c2)c1,nt,nt,1%,nt
COc1ccc2c(CNCCc3cccs3)c(C(=O)O)n(Cc3ccc(F)cc3Cl)c2c1,nt,nt,1%,nt
O=C(Nc1ccc(-c2nc3cccnc3s2)cc1)c1ccc(Cl)nc1,1.8µM*,i,6%,4%
COc1cc2cnc(C3=CCCCC3)cc2cc1OC,0%,i,0%,1%
CCOc1ccc(/C=N/Nc2ccccn2)cc1OC,11µM*,i,1%,1%
O=C(Nc1cc(Br)ccc1O)c1cc(-c2ccco2)on1,37%,i,11%,3%
CCCSc1nnc(NC(=O)Nc2ccccc2)s1,40%,i,45µM*,1%[46.1 µM]
COc1cc(=O)n2c(c1C(=O)N(C)Cc1nonc1C)CCN(Cc1cc(F)ccc1F)CC2,nt,nt,-1%,nt
O=C1CCn2nc(-c3ccc(Cl)cc3)cc2N1,4µM*,i,-2%,1%[46.1 µM]
COc1cc(=O)n2c(c1C(=O)N(C)Cc1nccs1)CCN(Cc1cccc(F)c1F)CC2,nt,nt,2%,nt
COc1cc2nc(Cl)nc(NC(C)C)c2cc1OC,-9%,nt,0%,nt
CCC1CN(CCNC(=O)c2cc3ccccc3oc2=O)Cc2cc(OC)ccc2O1 (centres undefined),nt,nt,0%,nt
C#Cc1cccc(C(=O)NCc2nc(-c3cccc(NC(=O)c4ccccn4)c3)oc2C)c1,nt,nt,1%,nt
Cn1cnnc1Sc1ccc(CN2CCOc3ccc(C4=Cc5ccccc5C4)cc3C2)o1,nt,nt,1%,nt
N#Cc1nc(-c2ccc(Cl)cc2)oc1NCCc1ccccn1,3.5µM*,i,1%,-28%
COC(=O)[C@@H]1CCCN1Cc1ccc2c(c1)CN(Cc1ccc3c(c1)CCO3)CCO2,nt,nt,2%,nt
O=C(Nc1ccc(Br)cc1)c1cnc[nH]1,13µM*,i,0%,-2%
CCN(Cc1ccccc1)S(=O)(=O)c1cc(C(=O)Nc2cc(Cl)cc(Cl)c2)ccc1F,nt,nt,45µM*,nt
CO[C@H]1[C@H](NC(=O)c2ccsc2)c2ccccc2C12CCN(Cc1cc3ccccc3o1)CC2,nt,nt,0%,nt
C[C@@H]1CN(Cc2ccc3c(c2)CN(C(=O)CN2CCOc4ccccc4C2)CCO3)C[C@H](C)O1,nt,nt,1%,nt
COc1cc(OC)c(/C=C/c2cc(/C=C/c3c(OC)cc(OC)cc3OC)[n+](C)c3ccccc23)c(OC)c1,-68%,nt,40µM*,nt
CCCN(CCC)c1ccc(/C=C/c2sc3ccccc3[n+]2CCCCI)cc1,-28%,nt,14µM*,nt
Nc1c(-c2ccc(Cl)cc2)nnn1-c1ccccc1,7.1µM*,i,4%,-1%
SMILES,BRCA1 expr act,Akt phos inh,PINK1 modulator,TCR act
COc1ccccc1-c1ccnc(-n2ncc(C(=O)N(C)C(C)c3nc(C)cs3)c2C2CC2)n1 (centres undefined),nt,nt,0%,nt
COc1ccccc1NC(=O)COc1ccccc1C(=O)c1cnn(-c2ccccc2)c1,13µM*,i,-1%,6%[46.1 µM]
O=C(CC1CCCC1)Nc1nc2ccccc2[nH]1,3.2µM*,i,0%,-16%
CCOc1ccc(/C=C/c2ccc3ccccc3[n+]2C)cc1OCC,-52%,nt,3%,nt
COc1ccc(N2C(=O)CC(N3CCOCC3)C2=O)cc1 (centres undefined),-1%,-110%*,-1%,1%
CCN(CC)C(=O)N1CCN(/[N+]([O-])=N/Oc2ccc([N+](=O)[O-])cc2[N+](=O)[O-])CC1,5%,nt,-1%,nt
O=c1c2ccccc2oc2ccc(NCCCN3CCOCC3)cc12,?,i,1%,-2%
Fc1ccccc1COc1ccc(-c2nnn(Cc3ccccc3F)n2)cc1,21%,i,9%,-6%

# Screening results deposited in PubChem by National Center for Advancing Translational Sciences (NCATS).
